From PubChem
The list is not random: actives were taken first. Their share in the collection is about 1.7%.
ATG4B inhibitor = inhibitors of human ATG4B cysteine protease; Q9Y4P1; AID 504462; inhibition, % at 8.33 µM; 340,000 compounds, 0.51% hits; ATG4B cleavage of LC3-PLA2, NBD-HPC fluorescence, 1 h
Rin1-Abl PPI inh = inhibitors of human Rin1-Abl protein interaction; 360,000 compounds, 0.4% hits; P00519+Q13671; inhibition, % at 7.35 µM; TR-FRET Rin1/Abl binding, biochemical; in the data active = inhibition above about 5%, passing the limit was not always enough
Neddylation inh = inhibitors of human cullin neddylation; P61081+Q13564; TR-FRET cullin neddylation, biochemical; inhibition, % at 25 µM; 360,000 compounds, 0.58% hits; in the data active = inhibition above about 36%
SUMO1 PPI mod = SUMO1-SIM interaction modulation | SUMO1 binding to a labelled peptide, TR-FRET, 1 h | inhibition, % at 20 µM | 360,000 compounds, 0.33% hits; in the data active = inhibition above about 37%
Neddyl conf = cullin neddylation inhibition, confirmation; shares compounds with Neddylation inh; TR-FRET cullin neddylation biochemical assay; calls only at 25 µM; 1,800 compounds, 13% hits;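 note: neddylation substrate is the cullin 1 ring ligase complex with SKP2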
Hits are given with their value; - = inactive; . = not tested or not shown; + = active, no number. Cut-off read from the data, not from the text of the source, unless noted: active = inhibition above about 40%; inactive = the rest.

SMILES	ATG4B inhibitor	Rin1-Abl PPI inh	Neddylation inh	SUMO1 PPI mod	Neddyl conf
CCOC(=O)c1sc(-c2cccs2)nc1C	-	-	46	-	-
C[C@@H]1CN([C@@H](C)CO)C(=O)CCCn2nncc2CO[C@H]1CN(C)Cc1ccccc1	.	-	-	-	.
COc1ccc(-c2nn(-c3ccccc3)cc2C2CC(c3cccs3)=NN2C(=O)CCC(=O)O)cc1 (centres undefined)	-	-	46	-	-
COCCNC(=O)C1(C)CCCN(CCSc2ccccc2)C1 (centres undefined)	.	-	-	-	.
CC(CCC(C)C(C)(C)C)[C@@H]1CC[C@H]2C3C[C@H](OS(O)(=S)=S)[C@H]4C[C@H](OS(O)(=S)=S)[C@@H](OS(O)(=S)=S)C[C@]4(C)[C@H]3CC[C@]12C (some centres undefined) (tested in a mixture with another compound)	83.7	-	-	45.2	.
Cc1ccc2[nH]c(=O)c(C3=NN(C(=O)CCC(=O)O)C(c4cccs4)C3)c(-c3ccccc3)c2c1 (centres undefined)	-	-	43	-	-
O=C(Oc1ccc(-c2ccccc2)cc1)c1ccco1	-	-	-	-	.
CC(C)(C)c1ccc(S(=O)(=O)/N=C2\C=C(NS(=O)(=O)c3ccccc3)C(=O)c3ccccc32)cc1	-	-	-	-	.
CCCCN1CC(N(C)CCN(C)C)CS1(=O)=O (centres undefined)	.	-	-	-	.
Cc1cc(C)c(O)c(CN(C)Cc2cc(Cl)cc(Cl)c2O)c1	-	-	38	-	-
COCCNC(=O)C1(C)CCCN(C(=O)c2ccc(C#N)cc2)C1 (centres undefined)	.	-	-	-	.
Cc1cn([C@H]2C[C@H](O)[C@@H](/C=C/C(=O)NCCN3CCOCC3)O2)c(=O)[nH]c1=O	.	-	-	-	.
COc1cc(/C=C2\SC(=O)N(CC(=O)Nc3ccccc3F)C2=O)cc(Cl)c1O	-	-	-	-	.
CCn1c(=O)c(CCC(=O)NCC2CCCO2)c(C)c2c(C)nn(-c3ccccc3)c21 (centres undefined)	-	-	40	-	-
CN(CCO)S(=O)(=O)c1ccc2c(c1)C(=NO)c1cc(S(=O)(=O)N(C)CCO)ccc1-2	-	-	49	-	-
O=C1N/C(=C/c2cccn2-c2ccccc2)C(=O)N1Cc1ccccc1F	-	-	38	-	-
O=S1(=O)CC(N2CCCC2)CN1Cc1cn(Cc2ccc(F)cc2)nn1 (centres undefined)	.	.	-	-	.
O=C(/C=C/c1ccccc1)CCN1CCCCC1	-	-	-	-	.
COc1ccc2oc(C(=O)OCC(=O)N(C)CC(=O)Nc3ccc(C)cc3)c(C)c2c1	-	-	41	-	.
O=C(c1cnn2c(C(F)F)cc(-c3ccccc3)nc12)N1CCc2ccccc2C1	-	-	48	-	-
CCN(CC)C(=O)C1=C(C)N(CCCOC)C(=O)C(CC(=O)NCc2cccs2)C1 (centres undefined)	.	-	-	-	.
COC(CNC(=O)c1ccc2nc(-c3ccccc3)c(-c3ccccc3)nc2c1)OC	-	-	49	-	+
CCCCCn1c(=O)[nH]c2cc(C(=O)NCc3ccccn3)ccc2c1=O	-	-	-	-	.
COC(=O)c1ccccc1NC(=O)N1CCCC1	-	-	46	-	-
CC(C)CNc1oc(-c2ccccc2Cl)nc1C#N	-	-	42	-	-
SMILES	ATG4B inhibitor	Rin1-Abl PPI inh	Neddylation inh	SUMO1 PPI mod	Neddyl conf
CCn1c(=O)cc(OCC(=O)N2CCCC2)c2ccccc21	-	9.0	-	-	.
C[C@H](O)[C@@H]1CN2CCc3c([nH]c4ccccc34)[C@@H]2C[C@@H]1N(C)C(=O)OCc1ccccc1	.	-	.	-	.
O=C(/C=C/c1cccc(Cl)c1)OCC(=O)c1ccc[nH]1	.	-	-	-	.
COc1ccc(N(C(=O)c2snc(C(N)=O)c2N)C(C(=O)NC2CCCC2)c2ccc(F)cc2)c(OC)c1 (centres undefined)	-	-	.	-	.
N#Cc1ccccc1OCC(=O)N1N=C(c2cccs2)CC1c1ccco1 (centres undefined)	-	-	51	-	-
O=C1C(=Cc2ccc(Br)o2)C(=O)c2ccccc21	69	8.7	-	103	.
COc1ccc(C2=NN(C(=O)CCCC(=O)O)C(c3cn(-c4ccccc4)nc3-c3ccccc3)C2)cc1 (centres undefined)	-	-	-	-	.
COC(=O)CCC(=O)OC1(C)C(=O)C2=CN(Cc3ccc(OC)cc3)C(c3ccc(OC)cc3)=CC2=C(Br)C1=O (centres undefined)	-	-	-	-	.
O=C(NCCN1CCN(Cc2ccccc2)CC1)c1ccc(CS(=O)(=O)c2c(Cl)cccc2Cl)o1	.	-	-	-	.
COc1ccc2c(c1)C1OCCC1C(c1ccco1)N2 (centres undefined)	-	-	.	-	.
CCCc1cc(=O)[nH]c(SCC(=O)NC2CC2)n1	-	-	-	-	.
Cc1nn(CC(=O)NCCCc2ccccc2)c(=O)c2cccn12	-	-	-	-	.
COc1ccc(/C=C/c2ccc(=O)n(Cc3ccccc3)n2)cc1	-	-	49	-	.
CC(C)c1ccc(Nc2n[nH]c(=S)s2)cc1	.	-	-	-	.
S=c1[nH]c2nc(Cl)c(Cl)nc2[nH]1	.	-	41	-	+
O=C(O)c1cc2ccc3cccc4ccc(c1)c2c34	-	-	52	-	.
COC(=O)[C@]12CCCCC=C1N(Cc1ccco1)C(=O)[C@H](CC(=O)NCCC(C)C)C2	.	.	-	-	.
CCOC(=O)N1CCN(C(=O)c2cccn3c(=O)c4sccc4nc23)CC1	-	-	.	-	.
COc1ccc(C2CC(c3cccs3)=NN2C(=O)CSC2=NCCS2)cc1 (centres undefined)	-	-	43	-	-
CC(Sc1nnc2n1CCCCC2)C(=O)Nc1cccc(S(=O)(=O)N2CCOCC2)c1 (centres undefined)	-	-	-	-	.
O=C(NCc1ccco1)c1cccn2c(=O)c3sccc3nc12	-	-	55	-	.
CCOC(=O)C(=CNc1ccc(O)c(C(=O)OC)c1)C(=O)OCC	-	-	43	-	-
CCCC(C)(C)C(=O)N1CCC1(C)C(=O)NS(=O)(=O)c1cccc(Cl)c1 (centres undefined)	.	-	-	-	.
COc1ccc(-c2cn3cccnc3n2)cc1NS(=O)(=O)c1ccccc1	-	-	49	-	-
NS(=O)(=O)c1cccc(Nc2nc3ccccc3nc2NS(=O)(=O)c2ccc(Cl)cc2)c1	-	-	39	-	+
SMILES	ATG4B inhibitor	Rin1-Abl PPI inh	Neddylation inh	SUMO1 PPI mod	Neddyl conf
CCOc1ccc(NC(=O)Nc2ccc3nccnc3c2)cc1	-	-	-	-	.
Cc1[nH]c2ccc(C(=O)OCC(=O)Nc3cccc(S(N)(=O)=O)c3)cc2c1C	-	-	45	60	-
O=C(c1ccco1)N1N=C(c2cccs2)CC1c1ccc(F)cc1 (centres undefined)	-	-	46	-	-
O=C(Nc1ccccc1)N1N=C(c2cccs2)CC1c1cccs1 (centres undefined)	-	-	40	-	-
CCc1nc2ccc(C(=O)NCCc3ccccn3)cn2c1N(C)Cc1ccc(N(C)C)cc1	.	-	-	-	.
COC(=O)c1ccc(C(=O)OC)c(NC(=O)/C=C/C(=O)O)c1	-	-	44	-	-
CC(=O)Nc1cccc2c1C(=O)NC2=O	-	-	46	-	+
Cc1cccc(NS(=O)(=O)c2ccccc2)n1	-	-	42	-	-
COc1cc(NCCCn2ccc(NC(=O)OCc3ccccc3)nc2=O)cc(OC)c1OC	-	-	-	-	.
Cc1cccc(NC(=O)C(C)OC(=O)CNC(=O)C2CCCCC2)c1 (centres undefined)	.	-	-	-	.
